Measurements taken from PubChem BioAssay AID488969 (Vanderbilt High Throughput Screening Facility, 2010).
The full ranking holds about 110,000 compounds; the median of “z-score” is about -0.1, and the highest 2% start at about 2. This excerpt belongs to a sample that is enriched for the highest values. Active and inactive are the calls of the source.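 The calls were made as follows: active = z-score in the third read window above 3 or below -3; inactive = the rest.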

What follows are compounds tested against Metabotropic glutamate receptor 8 (Rattus norvegicus) (UniProt P70579) (assay: mGluR8 Gi/Go-coupled signaling modulation – cell-based, rat, thallium flux, HTS, primary screen (AID 488969)). Details: HEK293 rat mGluR8, GIRK (G protein-gated inwardly rectifying potassium channel) thallium flux, FluoZin2; at 10 µM; stronger effect = higher value; submaximal glutamate (EC20) added with thallium.
Chain of Metabotropic glutamate receptor 8 (Rattus norvegicus) (P70579 whole entry, looked up): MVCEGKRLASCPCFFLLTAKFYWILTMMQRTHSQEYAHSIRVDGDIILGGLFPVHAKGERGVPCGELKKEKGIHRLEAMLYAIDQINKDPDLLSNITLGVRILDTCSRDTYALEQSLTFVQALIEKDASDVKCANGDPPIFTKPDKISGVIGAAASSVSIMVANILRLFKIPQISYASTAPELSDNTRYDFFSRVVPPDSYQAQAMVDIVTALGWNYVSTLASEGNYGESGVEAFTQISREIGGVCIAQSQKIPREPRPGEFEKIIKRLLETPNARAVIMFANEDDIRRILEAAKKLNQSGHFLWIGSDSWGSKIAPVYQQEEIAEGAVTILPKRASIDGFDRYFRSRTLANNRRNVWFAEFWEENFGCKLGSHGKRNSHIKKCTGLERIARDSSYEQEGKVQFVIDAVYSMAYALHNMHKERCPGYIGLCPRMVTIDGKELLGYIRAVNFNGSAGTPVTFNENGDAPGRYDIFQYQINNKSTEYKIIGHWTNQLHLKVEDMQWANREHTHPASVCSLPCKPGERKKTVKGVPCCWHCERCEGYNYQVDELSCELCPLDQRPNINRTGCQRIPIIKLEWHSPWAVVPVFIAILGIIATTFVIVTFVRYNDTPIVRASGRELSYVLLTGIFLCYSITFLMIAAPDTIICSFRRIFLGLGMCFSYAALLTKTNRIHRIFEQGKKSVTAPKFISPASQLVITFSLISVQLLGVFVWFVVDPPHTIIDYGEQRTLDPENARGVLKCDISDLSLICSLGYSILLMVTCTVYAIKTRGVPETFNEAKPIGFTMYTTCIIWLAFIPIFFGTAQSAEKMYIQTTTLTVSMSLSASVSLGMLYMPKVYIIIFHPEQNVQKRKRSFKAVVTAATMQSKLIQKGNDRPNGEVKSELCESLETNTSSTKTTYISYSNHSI

Q: `Cc1ccc(S(=O)(=O)N2CCN(C3CC(=O)N(Cc4ccccc4)C3=O)CC2)cc1C` (stereo not given) was tested. Which z-score did it give?
A: -0.767

Q: Which z-score does the source give for `Nc1ccccc1NC(=O)c1ccccc1N` here?
A: 0.194

Q: For `COc1ccc(CNC(=O)CN(C(=O)c2ccc(CN3CCOCC3)o2)C2CCCC2)cc1`, which z-score is on record?
A: -0.1

Q: `COCCn1c(=S)[nH]c2ncccc2c1=O` was tested. Which z-score did it give?
A: 0.35

Q: How did the z-score turn out when `Cc1cccc(NC(=O)CN(C)S(=O)(=O)c2cnc[nH]2)c1` was run?
A: 1.6

Q: For `CCOc1c2ccc(C(=O)NCCc3ccc(C)cc3)cc2nn1CC`, which z-score is on record?
A: -0.287

Q: Which z-score does the source give for `CC(C)=C1C2CCC1C1C(=O)N(NC(=O)COc3ccc(Cl)c(C)c3)C(=O)C21` (stereo not given) here?
A: -0.481

Q: For `O=C(NCc1ccccc1)c1cnc2n(c1=O)CCS2`, which z-score is on record?
A: -0.0906

Q: Which z-score does the source give for `CCOC(=O)C1[C@H]2C(=O)N(C(C)c3ccc(OC)cc3)C[C@]23C=C[C@H]1O3` (stereo not given in full) here?
A: 0.209

Q: With `COc1ccc2c(c1)c1nc3ccccc3nc1n2CC(=O)OC(C)C` as the compound, how does the z-score read?
A: 0.485

Q: How did the z-score turn out when `CCCS(=O)(=O)N1CCC(C(=O)N2CCCC2)CC1` was run?
A: -1.16

Q: For `CC(C)(C)Nc1nc(N2CCCC2)nc(N2CCCC2)n1`, which z-score is on record?
A: -0.14

Q: Which z-score does the source give for `S=C(NCC1CCCO1)Nc1ccc(Cl)cc1` (stereo not given) here?
A: 0.0149

Q: `O=C(COc1ccccc1)NC(=S)Nc1cccc(NC(=O)c2ccccc2Cl)c1` was tested. Which z-score did it give?
A: -0.164

Q: With `Cc1nn(-c2ccccc2)c(N2CCCC2)c1/C=N/NC(=S)Nc1ccccc1C(F)(F)F` as the compound, how does the z-score read?
A: 0.583

Q: For `NC(=S)N=Nc1c(O)[nH]c2ccc(F)cc12`, which z-score is on record?
A: 1.48

Q: With `Cc1ccc(Cn2nnc3c(=O)[nH]c(C4CCN(C(=O)c5cccs5)CC4)nc32)cc1` as the compound, how does the z-score read?
A: -0.73

Q: How did the z-score turn out when `O=C(NC1(C(F)(F)F)NC(=O)N(Cc2cccnc2)C1=O)c1ccccc1` (stereo not given) was run?
A: 1.13

Q: Which z-score does the source give for `Cc1ccc(C2CC2c2n[nH]c(=S)n2-c2ccc(C)cc2)cc1` (stereo not given) here?
A: 2.34

Q: `Cc1ccc(C(=O)O)cc1S(=O)(=O)N1CCCC1` was tested. Which z-score did it give?
A: 2.05

Q: With `COc1ccc(/C=C2\CCCC(C(=O)C(F)(F)F)=C2O)cc1` as the compound, how does the z-score read?
A: 2.59

Q: Which z-score does the source give for `O=C1c2cccc3cccc(c23)C(=O)N1OS(=O)(=O)c1ccc(Cl)cc1` here?
A: 0.123

Q: For `Fc1cccc2sc(Nc3nc4cc5c(cc4s3)OCCO5)nc12`, which z-score is on record?
A: 2.25

Q: How did the z-score turn out when `CC1(C)C2CC=C(/C=N/NC(=O)c3ccc(Cl)cc3)C1C2` (stereo not given) was run?
A: 0.355

Q: For `COc1cccc(NC(=O)CCSc2ccc3ccccc3n2)c1`, which z-score is on record?
A: -0.0656

Q: `Oc1[nH]c2ccccc2c1C=NCC1CCCO1` (stereo not given) was tested. Which z-score did it give?
A: -0.00202

Q: `Cc1ccc(S(=O)(=O)NC(C)C(c2cccs2)N2CCN(c3ccccc3)CC2)cc1` (stereo not given) was tested. Which z-score did it give?
A: -0.115

Q: How did the z-score turn out when `CCOC(=O)c1c(NC(=S)Nc2cccc(C)c2)sc2c1CC(C)(C)SC2` was run?
A: 0.0638

Q: For `FC(F)Oc1ccc(NC(=S)NCc2ccccc2)cc1Cl`, which z-score is on record?
A: 0.178

Q: `O=C(COc1ccccc1)Nc1ccc2c(c1)Cc1cc(NC(=O)COc3ccccc3)ccc1-2` was tested. Which z-score did it give?
A: -0.155

Q: With `CCOC(=O)c1nc2cc3n(c(CC(C)C)c-2c1C)CC(C)=C3C` as the compound, how does the z-score read?
A: 0.604

Q: With `CC1CC(C)CN(CC(=O)Nc2ccc3c(c2)OCCO3)C1` (stereo not given) as the compound, how does the z-score read?
A: -0.603

Q: With `COC(=O)c1c(NC(=O)c2ccco2)sc2c1CCC2` as the compound, how does the z-score read?
A: -0.464

Q: With `COc1ccc(/C=c2\s/c(=C/C(=O)c3ccc(C)cc3)[nH]c2=O)c(OC)c1` as the compound, how does the z-score read?
A: 0.0664

Q: For `C=CCn1c(NC(=O)CC)c(C(=O)OCC)sc1=S`, which z-score is on record?
A: -0.979

Q: With `N#Cc1c(N)nc2c3c(sc(=N)c2c1N)NC(=O)CC3c1ccccc1` (stereo not given) as the compound, how does the z-score read?
A: -0.0395

Q: Which z-score does the source give for `O=C(Cc1ccccc1)Nc1nc(-c2cccs2)cs1` here?
A: 2.99

Q: For `COc1ccc(/C=C2\C(=O)NC(=S)N2C(=O)c2ccc(F)cc2)cc1`, which z-score is on record?
A: 3.14 (active)

Q: For `CC(=O)c1c(C(C)=O)c(C)n(CCCCn2c(C)c(C(C)=O)c(C(C)=O)c2C)c1C`, which z-score is on record?
A: -0.0757

Q: For `S=c1[nH]nc(C2CCCCC2)n1/N=C/C(Cl)=C\c1ccccc1`, which z-score is on record?
A: -0.0746

Q: How did the z-score turn out when `O=C(CCS(=O)(=O)c1ccccc1)Nc1nc2c(s1)COc1ccccc1-2` was run?
A: -0.504

Q: How did the z-score turn out when `Cc1cccc(NC(=S)NCCN2CCOCC2)c1C` was run?
A: -0.235

Q: `Cc1ccc(OCC(=O)NC(=S)Nc2cccc(NC(=O)c3ccc(Cl)cc3Cl)c2)cc1` was tested. Which z-score did it give?
A: 0.148

Q: With `O=C(Nn1cnnc1)c1ccccc1CCc1ccccc1` as the compound, how does the z-score read?
A: 0.0675

Q: Which z-score does the source give for `Clc1ccc(OCc2cc(-c3ccccc3)no2)cc1Cl` here?
A: -0.0469

Q: For `CC(NC(=O)C1CCC1)c1ccc(Br)cc1` (stereo not given), which z-score is on record?
A: -0.264

Q: `O=C(CSc1nc2c(sc3ccccc32)c(=O)n1Cc1ccccc1)NCC1CCCO1` (stereo not given) was tested. Which z-score did it give?
A: 0.199

Q: `O=C(Nc1nc(=O)c2ccccc2s1)c1ccc(Cl)cc1` was tested. Which z-score did it give?
A: 14.9 (active)

Q: `O=C(OCc1ccccc1)Oc1cncc(C(=O)O)c1` was tested. Which z-score did it give?
A: 2.64

Q: Which z-score does the source give for `CC(C)CCOP(=O)(c1ccccc1)c1ccccc1` here?
A: -2.77
